The panel holds about 83,000 compounds, 20% with a hit somewhere; the sample as a whole holds those more often.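 Single-concentration screen, 48 h exposure, 96-well plates. Endpoint: percent growth. Below 10 = active.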 The source made the active and inactive calls.
Each compound was assayed on BT-549 breast (assay: NCI-60 one-dose screen, 48 h (100 = growth as untreated, 0 = no growth, -100 = all killed)). Conditions: 10 µM.
Protocol: Growth inhibition of the BT-549 human tumor cell line is measured as a screen for anti-cancer activity. Cells are grown in 96 well plates and exposed to the test compound for 48 hours. Compounds are tested at a single concentration, which is 10^-5 M for most compounds. The reported endpoint is percent growth (GI% or GIPRCNT), where numbers from 0 - 100% represent growth inhibition, and numbers from -100% - 0 represent cell death. For example, a value of 40 represents 60% growth inhibition. A value of 0 means no net growth occurred over the course of the experiment. A value of -40 indicates 40% of cells at the beginning of the experiment died by the end of the experiment. A value of -100 means all cells are dead at the end of the experiment.
NCI-60 Human Tumor Cell Lines Screen was performed using the standard one-dose NCI protocol, which is described in more detail at https://dtp.cancer.gov/discovery_development/nci-60/default.htm.
Compounds with GIPRCNT values below 10 were considered active. Activity score was based on GIPRCNT using the following formula: […]
Score is 0 for GIPRCNT values of 100 or above, 50 for GIPRCNT values of 0, and 100 for GIPRCNT values of -100.
With `OC1(c2ccc(Cl)cc2Cl)c2ccccc2C2=NCCN21` (stereo not given) the growth was 93.5% (inactive). With `CCN(CC)c1ccc(C=C2C(=O)NC(=S)NC2=O)cc1` the growth was 98.5% (inactive). With `NC(Cc1ccc(O)cc1)C(=O)N/N=C/c1ccc(N(CCCl)CCCl)cc1` (stereo not given) the growth was 73.3% (inactive). For `S=P(Nc1ccccc1)(Nc1ccccc1)c1ccccc1`, the growth was 101% (inactive). `NCCc1cc(O)c(O)cc1O` was tested, and the growth was 90.9% (inactive). `Cc1ccc(N)cc1[As]=[As]c1cc(N)ccc1C` (stereo not given) was tested, and the growth was -93.6% (active). For `O=C(O)c1nn(Cc2ccc(Cl)cc2)c2ccccc12`, the growth was 122% (inactive). `Nc1c(Br)cc([N+](=O)[O-])cc1[N+](=O)[O-]` was tested, and the growth was 110% (inactive). In the case of `Cc1ccccc1O`, the growth was 102% (inactive). `C/C(=N/OC(=O)N(C)C)c1cc(Cl)ccc1Cl` was tested, and the growth was 98.5% (inactive). `CCOC(=O)/C(C#N)=C/c1ccc(N(CCCl)CCCl)cc1` was tested, and the growth was 95.3% (inactive). For `[Cl][Hg][n]1cnc2c(Cl)c(Cl)c(Cl)cc21`, the growth was 112% (inactive). With `CCC[CH2][Sn]([CH2]CCC)([CH2]CCC)[O]C(=O)CC` the growth was -98.5% (active). With `Fc1ccc(C2=NN(c3ccccc3)C(c3sc(N(CCCl)CCCl)nc3Cl)C2)cc1` (stereo not given) the growth was 99.5% (inactive). `N#C[Se]CCCNS(=O)(=O)C1CC2C=CC1C2` (stereo not given) was tested, and the growth was -71.3% (active). `CCC(CO)NC1CCCCC1` (stereo not given) was tested, and the growth was 108% (inactive). With `CC(=O)C1C(=O)N(C)C(=O)N(C)C1=O` the growth was 106% (inactive). With `O=[N+]([O-])c1ccccc1N1CCNCC1` the growth was 111% (inactive). For `n1nc(-c2nonc2-c2nn[nH]n2)n[nH]1`, the growth was 103% (inactive). `Cc1nnc([S-])s1.[Au+].c1ccc([PH+](c2ccccc2)c2ccccc2)cc1` was tested, and the growth was 33.9% (inactive). `Nc1c(Br)cc2c3c(cccc13)-c1ccccc1-2` was tested, and the growth was 91.8% (inactive). In the case of `CC(=O)[O][Hg][c]1ccccc1`, the growth was -96.7% (active). In the case of `O=C(O)CC(Br)C(=O)CBr` (stereo not given), the growth was 98.2% (inactive). `Cc1cc(N(CCCl)CCCl)ccc1C=Nc1ccc2ccccc2c1` was tested, and the growth was 86.1% (inactive). `COC(=O)C1CC2c3ccccc3C1c1ccccc12` (stereo not given) was tested, and the growth was 120% (inactive). For `CCC(C)/C=C(C)/C=C/C(=O)c1c(O)c(-c2ccc(O)cc2)c[nH]c1=O` (stereo not given), the growth was 38.3% (inactive). For `COC1=CC(=O)OC(CCc2ccc3c(c2)OCO3)C1` (stereo not given), the growth was 92.5% (inactive). For `CC(=O)O[C@H]1CCC2C3CCC4=C/C(=N/O)CCC4(C)C3CCC21C` (stereo not given in full), the growth was 84.9% (inactive). For `Clc1ccc(SSC(Cl)(Cl)Cl)cc1`, the growth was 121% (inactive). `O=C(c1cccs1)C1NO[N+]([O-])=C1c1cccs1` (stereo not given) was tested, and the growth was 88.7% (inactive). In the case of `C=CC(=O)NC(O)C(Cl)(Cl)Cl` (stereo not given), the growth was 97.5% (inactive). In the case of `CCCCOC(=O)c1ccccc1C(=O)O.CCCCOC(=O)c1ccccc1C(=O)O.[Cu+2]`, the growth was 105% (inactive). With `O=S(=O)(c1ccc(Cl)cc1)C(Cl)(Cl)Cl` the growth was 34.1% (inactive). For `O=C(O)C1(Br)CC12c1ccccc1-c1ccccc12` (stereo not given), the growth was 94.9% (inactive). In the case of `ClCCN(CCCl)c1nc(Cl)c(C2CC(c3ccc(Cl)cc3)=NN2c2cc(Cl)cc(Cl)c2)s1` (stereo not given), the growth was 103% (inactive). In the case of `CNC(C)Cc1ccccc1` (stereo not given) (tested in a mixture with another compound), the growth was 109% (inactive). In the case of `S=P(NC1CCCCC1)(N1CC1)N1CC1`, the growth was 120% (inactive). With `Oc1ccc(Br)cc1CN1CCN(Cc2ccc(Cl)cc2)CC1` the growth was 86.3% (inactive). `CC1COC(=O)C1` (stereo not given) was tested, and the growth was 102% (inactive). With `CCCCCCCCCCOc1ccc(C(=O)Oc2ccc(CSP3(=O)OCC4OC(n5ccc(=O)[nH]c5=O)C(F)C4OP(=O)(O)OCC4OC(n5cnc6c(N)ncnc65)C(F)C4O3)cc2)cc1` (stereo not given) the growth was 87.7% (inactive).

— PubChem BioAssay (NCI)
